Reference: PubChem BioAssay (NCATS)
Records with an inconclusive call do not appear. Active and inactive are the calls of the source. Unless noted, calls come from the whole dose curve; as a rule, active = well fitted curve in the direction sought with a large enough effect; inconclusive = small, poorly fitted or top-dose-only effect, or another doubt; inactive = no such curve, though single readings can be large; an effect the other way counts as inactive or inconclusive.

Columns and labels:
[1] = biological target: Cytochrome P450 3A4 (Homo sapiens) (UniProt P08684); test: qHTS Assay for Inhibitors and Substrates of Cytochrome P450 3A4 (AID 884); note: nearly all actives have a fitted effect of over 50% in size; note: potency is the fitted concentration of half-maximal effect; for activity change, negative = inhibition: % is set by controls: 0 for no effect and ±100 for the full control effect
Chain of Cytochrome P450 3A4 (Homo sapiens) (P08684 whole entry, looked up): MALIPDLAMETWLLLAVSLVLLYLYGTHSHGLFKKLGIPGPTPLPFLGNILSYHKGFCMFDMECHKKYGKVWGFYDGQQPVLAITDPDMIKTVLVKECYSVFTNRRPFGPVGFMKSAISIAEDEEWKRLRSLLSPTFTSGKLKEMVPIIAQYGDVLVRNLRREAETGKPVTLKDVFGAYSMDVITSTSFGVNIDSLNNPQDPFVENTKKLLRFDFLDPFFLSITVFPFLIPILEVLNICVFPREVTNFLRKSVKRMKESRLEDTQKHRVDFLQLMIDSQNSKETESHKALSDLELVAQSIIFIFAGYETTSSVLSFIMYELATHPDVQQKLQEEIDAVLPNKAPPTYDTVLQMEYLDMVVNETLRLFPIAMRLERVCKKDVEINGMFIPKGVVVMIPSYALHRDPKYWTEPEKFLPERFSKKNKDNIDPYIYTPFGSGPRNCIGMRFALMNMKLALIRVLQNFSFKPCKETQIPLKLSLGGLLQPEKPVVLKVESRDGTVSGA
Outline: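 20 nM human CYP3A4 with 25 uM Luciferin-PPXE (at KM) in 200 mM KPO4, preincubated 10 min with compound; NADPH regeneration started a 60 min RT reaction. Luciferin detected by luminescence, normalized to 57 uM ketoconazole as full inhibition.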

[2] = biological target: Cytochrome P450 3A4 (Homo sapiens) (UniProt P08684); test: qHTS Assay for Activators of Cytochrome P450 3A4 (AID 885); note: nearly all actives have a fitted effect of over 65% in size
Outline: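 Steps: enzyme/substrate mix dispensed; compound added, 10 min RT; NADPH regeneration solution added, 60 min RT; luciferin detection buffer stops reaction; 20 min later luminescence measured.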

[3] = Confirmation and Secondary Assay for Modulators of Hemoglobin Beta Chain Splicing at IVS2 654 locus (AID 910);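 note: HeLa cells stably carrying EGFP split by mutant beta-globin IVS2-654 intron; % of control where 0% means no effect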
Outline: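 HeLa cells stably expressing EGFP interrupted by β-globin IVS2-654 intron, seeded overnight in Opti-MEM/2% FCS, then treated 2 days at 37 °C. Restored splicing read as total peak GFP intensity per well by laser scanning cytometry (488 nm excitation, 500–520 nm emission); 500 nM antisense PNA as control.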

[4] = qHTS Assay for Lipid Storage Modulators (AID 1519; calls by dose curve; for activity change, negative = inhibition: % is set by controls: 0 for no effect and ±100 for the full control effect); conditions: Drosophila S3 cells, BODIPY lipid droplet/cell ratio, laser cytometry, cells loaded with oleic acid; for activity change, negative = inhibition: at 57.5 µM (top of the series)
Outline: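 Cells seeded at 5,000 per well were treated with compounds over a concentration series and loaded with oleic acid (400 uM, as added). Lipid droplet fluorescence (488 nm excitation, 500-530 nm channel) was read by laser-scanning cytometry and normalized to 20 uM Triacsin C.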

[5] = Confirmation and Secondary Assay for Modulators of Hemoglobin Beta Chain Splicing at IVS2 705 locus (AID 930);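 note: HeLa cells stably expressing the EGFP-705 splicing reporter; GFP fluorescence per well restored by corrected splicing of the IVS2-705 intron in EGFP; % of control where 0% means no effect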
Outline: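 Assay measures total GFP intensity per well in HeLa EGFP-705 cells after 2 days with compound; mis-splicing normally truncates EGFP, so fluorescence indicates corrected splicing.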

[6] = measured here: cell count channel max response
[7] = measured here: lipid channel max response

With `CC(=O)OC1CC(OC(C)=O)[C@]2(C)C(CC(OC(C)=O)[C@]3(C)C2CC[C@@]2(C)C(c4ccoc4)C(=O)C4O[C@]432)C1(C)C` (some centres undefined) the Potency [1] was 3.98 µM (active), the Potency [2] was “inactive” and the Potency [3] was “inactive”. The activity change, negative = inhibition [4] was -15.3% (inactive), the max response [4, 6] was -13.1% and the max response [4, 7] was -24.4%.
For `CC1CC[C@@]2(OC1)OC1C(O)C3C4CC[C@H]5CC(O[C@@H]6O[C@@H](CO)[C@H](OC7OC(CO)C(O)C(OC8OCC(O)C(O)[C@H]8O)[C@@H]7O[C@@H]7OC(CO)[C@H](O)[C@@H](O[C@@H]8OC(CO)C(O)C(O)C8O)C7O)C(O)C6O)C(O)C[C@]5(C)C4CC[C@]3(C)C1C2C` (some centres undefined), the Potency [2] was “inactive”, the Potency [3] was “inactive” and the Potency [5] was “inactive”. For the same compound, the activity change, negative = inhibition [4] was -0.601% (inactive), the max response [4, 6] was -28.8% and the max response [4, 7] was -26%.
In the case of `CCC(C)C(=O)OC1C(O)C2C(CN3CC(C)CCC3[C@]2(C)O)C2C[C@]34O[C@@]5(O)C(OC(=O)C(C)(O)C(C)O)CCC3(C)C5C(OC(C)=O)C(OC(C)=O)C4[C@@]21O` (some centres undefined), the Potency [1] was “inactive”, the Potency [3] was “inactive” and the Potency [5] was “inactive”. The activity change, negative = inhibition [4] was 4.38% (inactive), the max response [4, 6] was 24.4% and the max response [4, 7] was 35.3%.
With `CN1CC(CNC(=O)OCc2ccccc2)CC2c3cccc4c3c(cn4C)CC21` (centres undefined) the Potency [3] was “inactive”, the Potency [5] was “inactive” and the activity change, negative = inhibition [4] was 7.09% (inactive). For the same compound, the max response [4, 6] was -1.98% and the max response [4, 7] was 5.84%.
In the case of `CC(C)c1ccc2c(c1O)CCC1C3=C(CC[C@]21C)C(=O)OC3` (some centres undefined), the Potency [1] was 15.8 µM (active), the Potency [2] was “inactive” and the Potency [3] was “inactive”. For the same compound, the Potency [5] was “inactive”, the activity change, negative = inhibition [4] was 1.46% (inactive) and the max response [4, 6] was -9.02%. For the same compound, the max response [4, 7] was -0.042%.
In the case of `COC1C(O)C(OC2CC[C@]3(C=O)C4C(OC(C)=O)C[C@@]5(C)C(C6=CC(=O)OC6)CC[C@]5(O)C4CC[C@]3(O)C2)OC(C)C1OC(C)=O` (some centres undefined), the Potency [1] was “inactive”, the Potency [3] was “inactive” and the Potency [5] was “inactive”. For the same compound, the activity change, negative = inhibition [4] was 4.28% (inactive), the max response [4, 6] was 10% and the max response [4, 7] was 17.4%.
In the case of `C=C1C2CC[C@@]3(C)C(c4ccoc4)OC(=O)C[C@@]13OC1CC(=O)C(C)(C)C(C(OC(C)=O)C(=O)OC)[C@@]12C` (some centres undefined), the Potency [1] was 1 µM (active), the Potency [2] was “inactive” and the Potency [3] was “inactive”. The Potency [5] was “inactive”, the activity change, negative = inhibition [4] was 1.36% (inactive) and the max response [4, 6] was 4.29%. The max response [4, 7] was 7.56%.
In the case of `C=C1C([C@@]2(C)C(OC(C)=O)CC(=O)O[C@@](C)(COC(C)=O)C2CC(=O)OC)C(OC=O)C(OC(=O)C(OC(C)=O)C(C)CC)[C@]2(C)C(c3ccoc3)CC(=O)C12O` (some centres undefined), the Potency [2] was “inactive”, the Potency [3] was “inactive” and the Potency [5] was “inactive”. The activity change, negative = inhibition [4] was -5.86% (inactive), the max response [4, 6] was 19% and the max response [4, 7] was 13.8%.
In the case of `CN1CCc2cc3c(cc2C1O)OCO3` (centres undefined), the Potency [3] was “inactive”, the Potency [5] was “inactive” and the activity change, negative = inhibition [4] was 7.6% (inactive). For the same compound, the max response [4, 6] was 9.52% and the max response [4, 7] was 18.6%.
For `c1cc2c(cc1C1OC[C@@H]3C(c4ccc5c(c4)OCO5)OCC13)OCO2` (some centres undefined), the Potency [1] was 0.0794 µM (active), the Potency [2] was “inactive” and the Potency [3] was “inactive”. The Potency [5] was “inactive”, the activity change, negative = inhibition [4] was 7.47% (inactive) and the max response [4, 6] was 12.5%. The max response [4, 7] was 26%.
In the case of `CNC(Cc1c[nH]c2ccccc12)C(=O)O` (centres undefined), the Potency [1] was “inactive”, the Potency [3] was “inactive” and the Potency [5] was “inactive”. For the same compound, the activity change, negative = inhibition [4] was 4.43% (inactive), the max response [4, 6] was 11.7% and the max response [4, 7] was 20.5%.
For `CC(C)(O)C1C2OC(=O)C1[C@]1(O)CC3O[C@@]34C(=O)OC2[C@@]14C` (some centres undefined), the Potency [3] was “inactive”, the Potency [5] was “inactive” and the activity change, negative = inhibition [4] was 4.81% (inactive). The max response [4, 6] was 5.32% and the max response [4, 7] was 12.9%.
In the case of `CC1=CCCC2C1(C)CCC(C)C2(C)CC/C(C)=C/C[n+]1cn(C)c2c(N)ncnc21` (centres undefined), the Potency [1] was 31.6 µM (active), the Potency [2] was “inactive” and the Potency [3] was “inactive”. For the same compound, the Potency [5] was “inactive”, the activity change, negative = inhibition [4] was 6.88% (inactive) and the max response [4, 6] was 2.19%. The max response [4, 7] was 13.1%.
